ChEMBL document CHEMBL4513216, “Probing the Open Global Health Chemical Diversity Library for Multistage-Active Starting Points for Next-Generation Antimalarials” (ACS Infect Dis, 2020)
Hit rate of the full screen: of about 69,000 compounds, about 8,600 (12%) showed an effect of 50% or more. What follows is part of a selection rich in strong results, with near analogues and random picks from the rest.

Tested on: Plasmodium berghei
Test: Screen against P. berghei liver stage (PbLuc), transformed with Luciferase, at 10uM
Format: functional, HepG2
Conditions: tested at 10 uM

Going from CC(C)n1cc(CN2CCCN(C(=O)C(C)n3cccn3)CC2)cn1 (configuration not stated) to Cn1cc(CN2CCCN(C(=O)c3sccc3C#N)CC2)cn1, the INHIBITION falls from 38.5% to -5.25%.

Going from O=C1COc2cc(C(=O)N3CCCC(n4cccn4)C3)ccc2N1 (configuration not stated) to Cc1cnn(C2CCCN(C(=O)c3ccc(N4CCCC4)nc3)C2)c1 (configuration not stated), the INHIBITION rises from -24.2% to 19.6%.

First: CCN1CC(CN(C)Cc2nc(-c3ccoc3)oc2C)CC1=O (configuration not stated)
Second: Cc1cc(-c2ccccc2C(=O)O)nc(C2CCCN(C)C2)n1 (configuration not stated)
The INHIBITION of the first is higher: 39.6% for the first, 30.8% for the second.

Going from CCc1nc2c(s1)C(N(C)C(C)=O)CCC2 (configuration not stated) to CC(=O)N(C)C1CCCc2nc(C)sc21 (configuration not stated), the INHIBITION falls from 6.33% to 3.03%.

Compared with Cc1nc2c(s1)C(N(C)C(=O)NCCCC(C)(C)CO)CCC2 (configuration not stated), CCNC(=O)N(C)C1CCCc2nc(C)sc21 (configuration not stated) is higher in INHIBITION: 3.67% for the first, 64.9% for the second.

Compared with CCc1nc2c(s1)C(N(C)C(=O)c1csnn1)CCC2 (configuration not stated), CCc1nc2c(s1)C(N(C)C(=O)c1cc[nH]n1)CCC2 (configuration not stated) is lower in INHIBITION: 68% for the first, 28.6% for the second.

First: Cc1cc(C)n(CC(=O)N2CCC(c3nc(C(C)C)no3)CC2)n1
Second: CC(=O)N1CCCC(c2cnc(-c3c(C)nn(C)c3C)cn2)C1 (configuration not stated)
The INHIBITION of the first is lower: -6.42% for the first, 47.8% for the second.

Compared with COc1cc(CNCCn2ccnc2)cc2c1OCO2, Nc1nc(SCc2ccc3c(c2)OCO3)ns1 is lower in INHIBITION: 17.4% for the first, -14.2% for the second.

First: COc1ccc(CNC(=O)CCN2C[C@@H](C)[C@](O)(C3CC3)C2)cc1
Second: COc1ccc(CNC(=O)N2CCN(CC(O)C3CC3)CC2)cc1 (configuration not stated)
The INHIBITION of the first is lower: 25.4% for the first, 35% for the second.

Going from CC(=O)Nc1ccc(C(=O)N2CCSCC2c2ccc(C)o2)cc1 (configuration not stated) to CN(CC(=O)N(C)C(c1ccc(Cl)cc1)c1cccnc1)C1CC1 (configuration not stated), the INHIBITION rises from -14.3% to 3.19%.

Going from c1cncc(-c2noc(CN3CCCC3Cn3cccn3)n2)c1 (configuration not stated) to O=C(c1csc(-c2nnc[nH]2)n1)N1CCCCC1Cn1cccn1 (configuration not stated), the INHIBITION rises from -9.37% to 18.2%.

Compared with O=S(=O)(c1cccnc1)N1CCN(Cc2nc(-c3ccco3)cs2)CC1, O=S(=O)(c1cccnc1)N1CCN(Cc2nc(-c3cccs3)cs2)CC1 is higher in INHIBITION: 33.4% for the first, 57.1% for the second.

Going from CC(C)(C)c1csc(CN2CCN(S(=O)(=O)c3cccnc3)CC2)n1 to O=S(=O)(c1cccnc1)N1CCN(CC(O)c2cccs2)CC1 (configuration not stated), the INHIBITION falls from 29% to -7.28%.

First: O=S(=O)(c1ccc(Cl)s1)N1CCN(Cc2nc(-c3ccco3)cs2)CC1
Second: O=S(=O)(c1cccs1)N1CCN(Cc2nc(-c3ccco3)cs2)CC1
The INHIBITION of the first is higher: 86.6% for the first, 57.1% for the second.

Going from O=S(=O)(c1cccs1)N1CCCn2nnc(CN3CCCCC3)c2C1 to O=S(=O)(c1cccs1)N1CCCn2cnc(CN3CCCC3)c2C1, the INHIBITION falls from 23.2% to -11.9%.

Compared with N#CCCN1CCN(S(=O)(=O)c2ccc(Cl)s2)CC1, Cn1cnc(S(=O)(=O)N2CCN(Cc3ccco3)CC2)c1Cl is lower in INHIBITION: 42% for the first, 32.7% for the second.

First: Cc1ccc(CC(=O)N2CCN(CC(O)c3ccccc3)CC2)cn1 (configuration not stated)
Second: O=S(=O)(c1cccnc1)N1CCN(CC(O)c2ccccc2)CC1 (configuration not stated)
The INHIBITION of the first is lower: 42.7% for the first, 83.4% for the second.

Compared with Cn1ccc(C(=O)NC2CCC23CCN(Cc2nccs2)CC3)c1 (configuration not stated), OCCN1CC2(CCN(CC3CC3)CC2)c2ccccc21 is lower in INHIBITION: 38.2% for the first, 26% for the second.

First: CC(C)CN1CCS(=O)(=O)[C@@H]2CCN(S(=O)(=O)C3CC3)CC[C@@H]21
Second: CCS(=O)(=O)N1CCC2(CCC(N3CCCC3)c3ccccc32)CC1 (configuration not stated)
The INHIBITION of the first is lower: 12.1% for the first, 23.1% for the second.

Going from CC(NC(=O)C1CC1)c1cc(O)nc(-c2cccnc2)n1 (configuration not stated) to O=C(c1ccnnc1)N1CCO[C@H]2[C@H](Oc3cccnc3)CC[C@@H]21, the INHIBITION rises from 10.3035% to 13.7%.

First: CN1CCN(C(=O)CCc2ccccc2)Cc2cccnc21
Second: Cc1nccn1CCN(C)C(=O)c1cn(-c2ccccc2)nn1
The INHIBITION of the first is lower: -54.5% for the first, -32.6% for the second.

First: C=c1occc1=C1NN=C2SC(C#N)C(N)=NN21 (configuration not stated)
Second: Cc1nc(Nc2nccs2)cc(C2CN(C(C)C)C2)n1
The INHIBITION of the first is higher: -14.8% for the first, -17.9% for the second.

First: CCC(C(=O)N(Cc1ccccn1)C1CCCCC1)n1cccn1 (configuration not stated)
Second: CCC(C(=O)N(Cc1ccccc1OC)C1CC1)n1cccn1 (configuration not stated)
The INHIBITION of the first is higher: 72.1% for the first, 61% for the second.

Compared with O=C(c1ccoc1)N(Cc1ccccn1)C1CC1, CCC(C)C(=O)N(Cc1ccccn1)C1CC1 (configuration not stated) is higher in INHIBITION: -0.87% for the first, 36.9% for the second.

Going from CCC(C(=O)NC1CCCCC1)n1cccc(OC)c1=O (configuration not stated) to CCS(=O)(=O)N1CCC2(CC1)CC(CC(=O)NC1CC1)c1ccccc12 (configuration not stated), the INHIBITION falls from -1.83% to -5.22%.

First: CCC(C(=O)N(C)Cc1cc(C2CC2)[nH]n1)n1cccn1 (configuration not stated)
Second: CN(C)C(=O)N1CCC(C(=O)NCCNc2ncccc2C#N)CC1
The INHIBITION of the first is lower: -33.5% for the first, 68.8% for the second.

Going from Cn1cc(C(=O)CC2CCCN2C(=O)c2ccncc2F)cn1 (configuration not stated) to NC(=O)c1cnn2c1NCC(CNC1(c3ccccc3)CCC1)C2 (configuration not stated), the INHIBITION rises from 10% to 33.7%.

First: CC(=O)N1CCN(CCCOc2ccccc2F)CC(C(N)=O)C1 (configuration not stated)
Second: Cc1cccnc1NCCNC(=O)C1CCN(Cc2ccco2)CC1
The INHIBITION of the first is lower: 46% for the first, 48.4% for the second.

Compared with COc1ccc(F)cc1C(=O)N1C[C@H]2CC(OC)C[C@H]2C1 (some centres not stated), CN1CCC(N(C)C(=O)c2cnn(-c3ccccc3Br)c2N)CC1 is higher in INHIBITION: 23.2% for the first, 27.3% for the second.

First: Cc1ccccc1CC(C)(C)NC(=O)CCOc1cccc(C(N)=O)c1
Second: Cc1ccccc1CC(C)(C)NC(=O)COc1cccc(C(N)=O)c1
The INHIBITION of the first is higher: 69.7% for the first, 38% for the second.

Going from Cc1ccccc1CC(C)(C)NC(=O)c1cccc(OCC(N)=O)c1 to CC(C)CNC(=O)Nc1cccc(OCC#N)c1, the INHIBITION falls from 36.3% to -8.4%.

First: c1cc2c(cc1Cn1cc(C3CCOC3)nn1)CCCO2 (configuration not stated)
Second: c1ccc2c(c1)N(CC1CCOC1)CC21CCN(c2cnccn2)CC1 (configuration not stated)
The INHIBITION of the first is lower: 46.7% for the first, 84.7% for the second.

Compared with CCC(=O)N1CCCN(Cn2nc(C)c(Br)c2C)CC1, COC(=O)N1CCCN(Cn2nc(C)c(Br)c2C)CC1 is lower in INHIBITION: 56.1% for the first, 13% for the second.

First: COCC(=O)N1CCN(Cn2nc(C)c(Br)c2C)CC1
Second: Cc1cc(C(=O)N2CCn3cc(CN4CCN(C)CC4)nc3C2)no1
The INHIBITION of the first is lower: -36.4% for the first, 32.2% for the second.

Going from CN(C)CCOc1cccc(CN2CCCC3(C2)CN(C)C(=O)O3)c1 (configuration not stated) to CO[C@H]1CN(Cc2nc3ccccc3n2C)C[C@@]12CCCO2, the INHIBITION rises from 20.9% to 25.64%.

Going from CN(Cc1ncc[nH]1)CC(c1cccs1)N1CCOCC1 (configuration not stated) to Cc1ccc(C(CNCc2ncc[nH]2)N2CCOCC2)s1 (configuration not stated), the INHIBITION rises from 12.8% to 60.3%.

First: Cc1ccc(C(CNCc2cccnc2)N2CCOCC2)s1 (configuration not stated)
Second: Cc1ccc(C(CNCc2nccn2C)N2CCOCC2)s1 (configuration not stated)
The INHIBITION of the first is lower: 42.3% for the first, 47.4% for the second.

Compared with CCn1ccnc1CNCC(c1ccc(C)s1)N1CCOCC1 (configuration not stated), Cc1ccc(C(CNCC2CC2)N2CCOCC2)s1 (configuration not stated) is lower in INHIBITION: 60.3% for the first, -23.2% for the second.

First: CC(C)NC(=O)N1CCCn2cnc(CN3CCCC3=O)c2C1
Second: N#Cc1cccnc1NCCNC(=O)N1CCCC(N2CCCC2)C1 (configuration not stated)
The INHIBITION of the first is lower: -12.2% for the first, 24.6% for the second.

Going from CN(C)CCOCC1CN(C(=O)c2ccnnc2)Cc2ccnn2C1 (configuration not stated) to Cc1cccnc1NCCNC(=O)C1CCN(C(=O)N(C)C)CC1, the INHIBITION rises from 39.8% to 50.2%.

Compared with COCCCNC(=O)CN(C)C(=O)c1ccc(-n2cccc2)cc1O, CN(CCn1ccc2ccccc21)C(=O)CS(C)(=O)=O is lower in INHIBITION: 39.25% for the first, 34.1% for the second.

First: CCn1c(Cn2cncn2)nnc1C1CCN(C2CCOCC2)CC1
Second: CCn1c(C2CCNCC2)nn(CCn2cncn2)c1=O
The INHIBITION of the first is lower: 15.7% for the first, 32% for the second.

Going from Cc1n[nH]c(C2CN(C(=O)COCC(F)(F)F)CCO2)n1 (configuration not stated) to CCc1n[nH]c(C2CN(C(=O)c3ccc(Cl)cn3)CCO2)n1 (configuration not stated), the INHIBITION falls from 32.2% to 25.4%.

Going from O=S(=O)(NCc1ccc(S(=O)(=O)N2CCCC2)s1)c1cc(Cl)ccc1Cl to CCCS(=O)(=O)N1CCC2(CC1)CC(N1CCCC1)c1ccccc12 (configuration not stated), the INHIBITION rises from 3.48% to 71.8%.

Going from CN(CCn1ccc2ccccc21)C(=O)Cc1nnn[nH]1 to CN(CCn1ccc2ccccc21)C(=O)Cc1n[nH]c(=O)[nH]1, the INHIBITION falls from 62.8% to 5.38%.

First: c1cnc(N2CC3(CCN(CC4CCOC4)CC3)c3ccccc32)nc1 (configuration not stated)
Second: c1cnc(N2CCC3(CC2)CN(CC2CC2)c2ccccc23)nc1
The INHIBITION of the first is lower: 18.7% for the first, 83.2% for the second.

Going from O=C1N(CC2CC2)CCC12CCN(c1ncccn1)CC2 to c1cnc(N2CCC3(CCN(CC4CCOC4)CC3)C2)nc1 (configuration not stated), the INHIBITION falls from -2.6% to -10.2%.

Compared with CCS(=O)(=O)N1CCC2(CC1)CN(CC1CCOC1)c1ccccc12 (configuration not stated), CCCS(=O)(=O)N1CCC2(CC1)CN(CC1CCOC1)c1ccccc12 (configuration not stated) is higher in INHIBITION: 73.8% for the first, 87.4% for the second.

Compared with CS(=O)(=O)N1CCC2(CC1)CN(CC1CCOC1)c1ccccc12 (configuration not stated), O=C1CC2(CCN(CC3CCOC3)CC2)c2ccccc2N1CC1CC1 (configuration not stated) is lower in INHIBITION: 39.4% for the first, 9.97% for the second.

Compared with CCS(=O)(=O)N1CCC2(CC1)CC(Oc1ccccn1)CO2 (configuration not stated), CCCS(=O)(=O)N1CCC2(CC1)CN(C(=O)N(C)C)c1ccccc12 is higher in INHIBITION: 0.547% for the first, 10.7% for the second.

Compared with CN1CCCN(C[C@@H]2CN(c3nc(C(N)=O)cs3)C[C@@H]2CO)CC1, Cc1cccnc1NCCNC(=O)[C@H]1CNC[C@@H](C(=O)N2CCCC2)C1 is lower in INHIBITION: 20.3% for the first, 18.5% for the second.

Compared with CN(C)C(=O)N1CCC2(CC1)C(=O)N(CC1CCOC1)c1ccccc12 (configuration not stated), COc1cc(CN2CCC(COCc3ccccc3)CC2)cc(OC)c1 is higher in INHIBITION: 7.5% for the first, 33.7% for the second.

First: O=C1CO[C@@H]2CN(CC3CCOCC3)C[C@H]2N1CC1CC1
Second: COCCNC(=O)NCc1cc(-c2ccncc2)n(C2CCCC2)n1
The INHIBITION of the first is higher: 37.5% for the first, 26.4% for the second.

In the case of N#Cc1cccnc1NCCNC(=O)N1CCSCC1, the INHIBITION is reported as 14.6%.
